Measured values as given in PubChem BioAssay (NCATS).
Several values for one entry are separate records, joined by “and”; a condition that tells them apart may be missing. Equal entries are not always repeated. A number with no mark means an inactive call. Results filed as inconclusive are left out. Activity calls are given as the source filed them. Unless noted, the call rests on the fitted dose curve; in most records, active means well fitted curve in the direction sought with a large enough effect; inconclusive means small, poorly fitted or top-dose-only effect, or another doubt; inactive means no such curve, though single readings can be large; an effect the other way counts as inactive or inconclusive.

What was measured:
[1] = target: Peroxisome proliferator-activated receptor alpha (Homo sapiens) (UniProt Q07869); assay: qHTS assay for small molecule agonists of the peroxisome proliferator-activated receptor alpha (PPARalpha) signaling pathway (AID 651778); conditions: PathHunter PPARalpha complementation, chemiluminescence, 6 h; max response: stronger effect = higher value; further: % of control where 0% means no effect
Peroxisome proliferator-activated receptor alpha (Homo sapiens), sequence (Q07869 whole entry, looked up): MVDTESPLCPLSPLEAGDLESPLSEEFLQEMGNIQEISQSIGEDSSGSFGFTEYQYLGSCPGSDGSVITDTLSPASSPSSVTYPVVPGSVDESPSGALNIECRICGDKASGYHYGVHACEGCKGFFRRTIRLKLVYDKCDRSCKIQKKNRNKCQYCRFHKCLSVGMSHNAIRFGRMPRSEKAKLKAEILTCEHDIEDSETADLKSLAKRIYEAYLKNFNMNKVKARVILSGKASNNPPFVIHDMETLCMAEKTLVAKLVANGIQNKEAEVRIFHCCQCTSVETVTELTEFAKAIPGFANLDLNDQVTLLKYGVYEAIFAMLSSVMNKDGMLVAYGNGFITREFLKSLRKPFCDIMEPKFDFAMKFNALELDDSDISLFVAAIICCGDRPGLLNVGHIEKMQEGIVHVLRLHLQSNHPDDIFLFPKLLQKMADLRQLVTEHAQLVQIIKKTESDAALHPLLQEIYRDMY
Method in brief: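 Cells plated at 2,000/well and held overnight at 37 C, 5% CO2, then compound added by pin tool for 6 hr; after PathHunter detection reagent and 60 min at room temperature, chemiluminescence from enzyme complementation was read.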

[2] = qHTS assay for small molecule disruptors of the mitochondrial membrane potential - 1 hr assay (AID 651754; calls by dose curve; further: nearly all actives have a fitted effect of over 35% in size; further: potency means the concentration at half of the fitted maximal effect)
Method in brief: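 In this qHTS format, a 1 hr compound treatment of HepG2 cells precedes Mito-MPS staining, and membrane potential is judged from aggregate (red) against monomer (green) fluorescence intensity.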

[3] = qHTS assay for small molecule disruptors of the mitochondrial membrane potential - 5 hr assay (AID 651755; calls by dose curve; further: nearly all actives have a fitted effect of over 40% in size; further: potency means the concentration at half of the fitted maximal effect)
Method in brief: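 Seed HepG2 overnight, add compound, incubate 5 hr at 37C and 5% CO2, stain 30 min with Mito-MPS, then measure monomer (490/535 nm) and aggregate (540/590 nm) fluorescence.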

[4] = qHTS assay for environmental chemicals that activate the Aryl hydrocarbon Receptor (AhR) signaling pathway (AID 651777); conditions: 1A2-DRE human hepatoma cells, luciferase, 24 h; activation: stronger effect = higher value; further: nearly all actives have a fitted effect of over 15% in size; further: potency means the concentration at half of the fitted maximal effect; on activation: % of control where 0% means no effect
Method in brief: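 Human hepatoma 1A2-DRE cells, stably carrying a dioxin response element and CYP1A2 promoter driving luciferase, were exposed to compounds for 24 hr at 37 C and 5% CO2. Luciferase signal was then read after 30 min One-Glo at room temperature.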

[5] = target: Nuclear receptor ROR-gamma (Homo sapiens) (UniProt P51449); assay: qHTS assay for small molecule antagonists of the retinoid-related orphan receptor gamma (ROR-gamma) signaling pathway (AID 651802); further: nearly all actives have a fitted effect of over 60% in size; further: potency means the concentration at half of the fitted maximal effect
Nuclear receptor ROR-gamma (Homo sapiens), sequence (P51449 whole entry, looked up): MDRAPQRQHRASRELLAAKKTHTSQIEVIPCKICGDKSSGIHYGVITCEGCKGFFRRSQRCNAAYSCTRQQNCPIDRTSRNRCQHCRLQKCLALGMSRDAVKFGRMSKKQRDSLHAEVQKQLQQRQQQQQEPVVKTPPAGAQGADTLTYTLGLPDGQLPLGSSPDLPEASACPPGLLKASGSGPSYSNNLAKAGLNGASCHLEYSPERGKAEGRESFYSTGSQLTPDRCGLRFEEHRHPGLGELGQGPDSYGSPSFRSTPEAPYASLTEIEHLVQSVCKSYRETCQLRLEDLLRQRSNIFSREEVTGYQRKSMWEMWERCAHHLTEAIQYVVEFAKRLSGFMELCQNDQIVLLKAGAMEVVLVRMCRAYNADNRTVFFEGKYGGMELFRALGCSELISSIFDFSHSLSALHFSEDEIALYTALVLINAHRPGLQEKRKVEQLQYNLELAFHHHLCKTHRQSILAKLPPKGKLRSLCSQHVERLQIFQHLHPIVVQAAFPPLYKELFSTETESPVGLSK
Method in brief: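 Doxycycline-induced reporter activity in engineered CHO cells (TET-inducible ROR, RORE-LUC) was measured by luminescence after 16hr compound exposure at 37C.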

[6] = qHTS assay for small molecule activators of the p53 signaling pathway (AID 651743; active means well fitted activation curve with a large enough effect in the signal ratio, not every such curve was filed as active; the % refers to the signal ratio; further: series mostly up to about 92 µM; % of control where 0% means no effect); conditions: HCT-116 p53RE-bla, beta-lactamase FRET ratio, 16 h; activation: stronger effect = higher value
Method in brief: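 Here HCT-116 cells with an integrated p53-responsive beta-lactamase gene were incubated with compounds (16 hours, 37 C) after a 5-hour plating period; beta-lactamase activity was detected as fluorescence intensity via B/G FRET substrate.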

[7] = target: Tyrosine-protein kinase Yes (Homo sapiens) (UniProt P07947); assay: qHTS for small molecule inhibitors of Yes1 kinase: Primary Screen (AID 686947); further: nearly all actives have a fitted effect of over 60% in size; further: potency means the concentration at half of the fitted maximal effect
Tyrosine-protein kinase Yes (Homo sapiens), sequence (P07947 whole entry, looked up): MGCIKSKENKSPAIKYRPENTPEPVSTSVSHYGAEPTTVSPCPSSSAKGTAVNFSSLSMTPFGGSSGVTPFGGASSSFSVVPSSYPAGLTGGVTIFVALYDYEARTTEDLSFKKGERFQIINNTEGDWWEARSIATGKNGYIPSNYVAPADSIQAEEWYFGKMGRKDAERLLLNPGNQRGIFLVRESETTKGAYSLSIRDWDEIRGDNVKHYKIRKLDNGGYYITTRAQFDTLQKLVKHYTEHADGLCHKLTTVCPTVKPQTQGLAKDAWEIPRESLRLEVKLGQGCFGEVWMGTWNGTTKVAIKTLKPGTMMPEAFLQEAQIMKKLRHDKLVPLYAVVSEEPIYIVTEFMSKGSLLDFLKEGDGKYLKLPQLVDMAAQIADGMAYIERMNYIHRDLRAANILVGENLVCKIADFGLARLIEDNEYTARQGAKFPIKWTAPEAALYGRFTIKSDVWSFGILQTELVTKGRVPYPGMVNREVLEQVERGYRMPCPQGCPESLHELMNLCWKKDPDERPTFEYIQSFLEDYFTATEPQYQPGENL
Method in brief: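 In this qHTS format, inhibition is expressed relative to DMSO controls with enzyme (maximum) and without enzyme (minimum). The 60 min room-temperature reaction uses 0.1 mM ATP, with ADP detected by luminescence.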

[8] = target: Tumor necrosis factor (Homo sapiens) (UniProt P01375); assay: qHTS assay to identify small molecules that stimulate Tumor Necrosis Factor-alpha (TNF-alpha) secretion (AID 651757; active means well fitted curve in the direction sought with a large enough effect in the signal ratio; the % refers to the signal ratio; further: 0% is about no effect)
Tumor necrosis factor (Homo sapiens), sequence (P01375 whole entry, looked up): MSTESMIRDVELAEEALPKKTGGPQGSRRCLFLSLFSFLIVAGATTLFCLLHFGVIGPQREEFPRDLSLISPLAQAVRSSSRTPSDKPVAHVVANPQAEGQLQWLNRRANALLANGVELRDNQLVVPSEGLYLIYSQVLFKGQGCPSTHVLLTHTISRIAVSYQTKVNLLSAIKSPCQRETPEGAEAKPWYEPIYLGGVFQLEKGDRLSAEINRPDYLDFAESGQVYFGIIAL
Method in brief: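 Using 3000 THP-1 cells per well, compounds and controls were applied for 17 hrs at 37 C. Detection followed with two labeled anti-TNF-alpha antibodies (cryptate donor, XL665 acceptor) for 3 hr at room temperature, measured by TR-FRET.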

[9] = qHTS assay for small molecule activators of the nuclear factor-kappa B (NF-kB) signaling pathway (AID 651749; active means well fitted activation curve with a large enough effect in the signal ratio; the % refers to the signal ratio; further: series mostly up to about 77 µM; % of control where 0% means no effect); conditions: NF-kB-bla ME-180 cells, beta-lactamase FRET ratio, 16 h; stronger effect = higher value
Method in brief: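 Beta-lactamase reporter expression, controlled by NF-kB response elements in ME-180 cells, was quantified fluorometrically via FRET disruption; cells at 2,000/well had been incubated with 23 nL test compound for 16 hr.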

SMILES: Nc1c(Cl)c(Cl)c(Cl)c(Cl)c1Cl
- max response [1]: -0.704%

SMILES: CC(=O)[O][Hg][c]1ccccc1
- Potency [2]: 16.8 µM (active)
- Potency [3]: 13.3 µM (active)
- activation [4]: -9.33% and -11.2%
- max response [1]: -13.3% and -4.57%
- Potency [5]: 0.531 µM (active)

SMILES: Nc1ccc(N=Nc2ccccc2)cc1
- activation [6]: -2.42%
- max response [1]: -2.06%

SMILES: Nc1ccc(Sc2ccc(N)cc2)cc1
- Potency [2]: inactive
- Potency [3]: inactive
- activation [4]: 6.89% and 6.82%
- max response [1]: -3.47% and -0.953%
- Potency [5]: inactive

SMILES: CC(=O)Nc1ccc(OC[C@](C)(O)C(=O)Nc2ccc([N+](=O)[O-])c(C(F)(F)F)c2)cc1
- Potency [7]: inactive

SMILES: CN(C)[C@@H]1C(=O)C(C(N)=O)=C(O)[C@@]2(O)C(=O)C3=C(O)c4c(O)cccc4[C@@](C)(O)[C@H]3[C@H](O)[C@@H]12
- Potency [3]: inactive
- outcome [8]: inactive
- activation [4]: 0.477% and 1.23% and -3.54%
- max response [1]: -3.16% and 0.185% and -4.32%

SMILES: Cc1ccccc1-n1c(Cn2cnc3c(N)ncnc32)nc2cccc(C)c2c1=O
- Potency [7]: inactive

SMILES: O=C(O)C(Cl)Cl
- outcome [8]: inactive
- activation [4]: 3.85% and 0.254%
- max response [1]: -0.693% and -4.76%
- Potency [5]: inactive

SMILES: Cc1c(C(=O)Nc2cccc(C(F)(F)F)c2)cc(-c2ccccc2)n1CCCN1CCOCC1
- Potency [7]: inactive

SMILES: O=C(Oc1ccc([N+](=O)[O-])cc1)N1CCC(C(O)(c2ccc3c(c2)OCO3)c2ccc3c(c2)OCO3)CC1
- Potency [7]: 2.44 µM (active)

SMILES: Nc1cccc2c(N)cccc12
- Potency [2]: 2.98 µM (active)
- Potency [3]: 5.96 µM (active)
- Potency [4]: 25.1 µM (active)
- Potency [5]: inactive

SMILES: O=[N+]([O-])/N=C1\NCCN1Cc1ccc(Cl)nc1
- max response [1]: -0.352%

SMILES: CCCCCCCCCCCCCCCC[N+](C)(C)C
- activation [9]: 1.41%
- activation [4]: 0.975% and 0.339%
- max response [1]: 1.77% and -0.579%

SMILES: CO/C=C(/C(=O)OC)c1ccccc1Oc1cc(Oc2ccccc2C#N)ncn1
- activation [6]: 25%
- activation [4]: 1.61%

SMILES: CCCCCCCCCC(CC)c1ccc(S(=O)(=O)O)cc1 (stereo not given)
- activation [4]: -1.06%
- max response [1]: 1.36%

SMILES: O=C(O)CCCOc1ccc(Cl)cc1Cl
- activation [6]: 3.34%
- activation [4]: 4.85%
- max response [1]: 5.21%

SMILES: C1=CCOCc2cc(ccc2OCCN2CCCC2)Nc2nccc(n2)-c2cccc(c2)OCC1
- Potency [7]: 0.0434 µM (active)

SMILES: Cc1nc2cnc3ccc(C#Cc4cccnc4)cc3c2n1-c1ccc(C(C)(C)C#N)cc1
- Potency [7]: 2.18 µM (active)

SMILES: Brc1ccccc1-c1ccccc1
- Potency [5]: inactive

SMILES: CC1CC(C)C(=O)C(C(O)CC2CC(=O)NC(=O)C2)C1 (stereo not given)
- Potency [7]: inactive

SMILES: Nc1ccc([N+](=O)[O-])cc1O
- Potency [3]: 37.6 µM (active)

SMILES: O=C(O)c1cc(Oc2ccc(C(F)(F)F)cc2Cl)ccc1[N+](=O)[O-]
- activation [9]: -1.27%
- activation [4]: 2.44%
- max response [1]: -3.73%

SMILES: c1cc(-c2cnn3cc(-c4ccc(OCCN5CCCCC5)cc4)cnc23)ccn1
- Potency [7]: 0.0547 µM (active)

SMILES: COc1ccc2c(c[n+](C)c3c4cc5c(cc4ccc23)OCO5)c1OC
- Potency [7]: inactive
